From PubChem BioAssay
An excerpt weighted towards active compounds, which were near 3.8% of everything screened.
tim23-1 inh = inhibits growth of tim23-1 mutant yeast. S. cerevisiae tim23-1 growth, BacTiter-Glo luminescence, 24 h. inhibition, % at 20 µM. hit rate 1.3% among 330,000. AID 463212;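 active = growth inhibition of the mutant yeast at or above 50%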;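 note: temperature-sensitive mutant grown at 25 °C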
NLRP3 yeast inh = blocks the NALP3 inflammasome reconstituted in yeast; AID 2825; inhibition, % at 10 µM; Yeast reconstituted NLRP3/ASC/caspase-1, beta-gal luminescence, 24 h; hit rate 0.39% among 330,000;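 active = inhibition of 50% or more; inactive = inhibition below 50%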
tim10-1 inh = growth inhibitors of tim10-1 mutant yeast | S. cerevisiae tim10-1 ts strain growth, BacTiter-Glo, 24 h | inhibition, % at 20 µM | hit rate 2.2% among 330,000 | AID 463190;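 active = inhibition of at least 40%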;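 note: mutant grown at 25 °C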
Yeast superoxide = lowers age-related superoxide in aged yeast cells. superoxide response (% of plate mean), % at 10 µM. AID 2690. hit rate 0.18% among 330,000. S. cerevisiae aged cells, superoxide DHE fluorescence; active compounds read low;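 active = superoxide response under a set limit, about three screen SD below normal, cut at about 65% in these data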;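 note: yeast aged for seven days with compound at 30 °C before DHE staining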
TIM10 inh = TIM10 yeast growth inhibition | inhibition, % at 10 µM | hit rate 1.4% among 330,000 | S. cerevisiae TIM10 strain growth, BacTiter-Glo luminescence, 24 h;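 active = inhibition of 40% or more at the single tested concentration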;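 note: wild-type TIM10 isogenic control strain grown at permissive 25 °C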
tim10-1 conf = confirmation of tim10-1 mutant yeast growth inhibitors | hit rate 56% among 7,400 | S. cerevisiae tim10-1 ts strain growth, BacTiter-Glo, 24 h | shares compounds with tim10-1 inh | inhibition, % at 20 µM;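 active = inhibition of yeast growth at or above a set limit in either of two repeat tests at 20 µM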;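 note: tim10-1 mutant grown at permissive 25 °C to find synthetic lethal compounds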
tim10 confirm = TIM10 yeast growth inhibition, confirmed; shares compounds with TIM10 inh; S. cerevisiae tim10 strain growth, BacTiter-Glo luminescence, 24 h; inhibition, % at 10 µM; hit rate 63% among 4,600; AID 463215;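 active = inhibition of yeast growth at or above a set limit in either of two replicates at 10 µM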; note: this counterscreen used the strain with wild-type TIM10
Of the large screens only hits and unclear results are named; the others gave an inactive call (follow-up assays come after a bar, where shown).

Cc1ccc(-c2ccc(/C=C(\C#N)C(N)=S)n2C)cc1	none
CNC(=O)C1(C(F)(F)F)C/C(=C\CCO)CCCO1 (configuration not stated)	none
Cc1ccc(-c2nnc(Sc3nc4ccccc4o3)c3ccccc23)cc1	tim10-1 inh 46, TIM10 inh 48 | tim10-1 conf 30 | tim10 confirm 38
Nc1nc(-c2ccc(Br)s2)c(Br)s1	tim10-1 inh 54, TIM10 inh 52 | tim10-1 conf 36 | tim10 confirm inactive
CCCCCC1CC(CC(=O)Nc2nncs2)C(=O)O1 (configuration not stated)	TIM10 inh 45 | tim10-1 conf 37 | tim10 confirm 31
CCOc1ccc(NC(=S)N(Cc2ccc(N(C)C)cc2)Cc2ccco2)cc1	tim10-1 inh 52, TIM10 inh 46 | tim10-1 conf 43 | tim10 confirm 36
COc1cccc2sc(NNC(=O)COc3ccccc3)nc12	none
O=C(NC1=NCCS1)c1sc2cc(Cl)cc(Cl)c2c1Cl	tim10-1 inh 50, TIM10 inh 45 | tim10-1 conf inactive | tim10 confirm inactive
CN(c1ccc(C(=O)Nc2ccc3c(c2)n(C)c(=O)n3C)cc1)S(C)(=O)=O	none
Cc1ccc2c(c1)Oc1ccc(NC(=O)CCl)cc1C(=O)N2	tim10-1 inh 43, TIM10 inh 50 | tim10-1 conf 30 | tim10 confirm 33
CCCCOc1ccc(/C=C(\C#N)C(=O)NC2CC2)cc1	none
C=CCn1c(SC(C)C(=O)NC2CC2)nnc1-c1ccoc1C (configuration not stated)	none
CCCCOc1ccc(-c2cn3ccccc3n2)cc1[N+](=O)[O-]	none
CCOC(=O)c1sc(NC(=O)Cc2c(F)cccc2Cl)nc1C	tim10-1 inh 47, TIM10 inh 44 | tim10-1 conf 43 | tim10 confirm 36
CCN1CCN(C(=O)c2cc3cc4cc(OC)ccc4nc3s2)CC1	none
O=C(c1ccc([N+](=O)[O-])s1)N1CCN(c2ccccc2)CC1	tim10-1 inh 53, TIM10 inh 60 | tim10-1 conf 47 | tim10 confirm 50
COc1ccc(C(=O)NC(=S)N(Cc2ccccc2)Cc2ccccc2)cc1	tim10-1 inh 47, TIM10 inh 48 | tim10-1 conf 35 | tim10 confirm 39
CN1CCN(C2=C(Cl)C(=O)C(c3cnc(N4CCCCC4)s3)=C(Cl)C2=O)CC1	tim10-1 inh 72, TIM10 inh 45 | tim10-1 conf 60 | tim10 confirm 44
COc1ccc(C(=O)n2nnc3ccccc32)cc1Br	tim10-1 inh 52, TIM10 inh 40 | tim10-1 conf inactive | tim10 confirm inactive
Cc1ccc(NC(=O)c2cc(S(=O)(=O)NCCC3=CCCCC3)ccc2F)cc1	tim10-1 inh 50, TIM10 inh 54 | tim10-1 conf 41 | tim10 confirm inactive
OC[C@@H]1[C@@H](c2ccccc2)C(c2ccccc2)=NN1c1ccccc1	none (no result: NLRP3 yeast inh)
CCn1nnnc1NCc1ccc(OCc2ccc(F)cc2Cl)c(OC)c1	none
O=C(c1ccc([N+](=O)[O-])s1)N1CCN(c2ccccn2)CC1	tim10-1 inh 49, TIM10 inh 44 | tim10-1 conf 48 | tim10 confirm 43
CCCNC(=S)NNC(=O)c1cc(-c2cccnc2)nc2ccccc12	none
N#Cc1c(Cl)c(Cl)c2nnc(-c3ccc(Br)cc3)n2c1Cl	tim10-1 inh 46, TIM10 inh 58 | tim10-1 conf inactive | tim10 confirm inactive
Cc1ccc2cc(/C=N/NC(=O)[C@H](C)NC(=O)OC(C)(C)C)c(Cl)nc2c1	none
COc1cc(OC)c(/C=C2\C(=O)Nc3ccccc32)c(OC)c1	none
O=C(CCc1ccc(Oc2cc([N+](=O)[O-])cc([N+](=O)[O-])c2)cc1)N1CCCCC1	tim10-1 inh 57, TIM10 inh 54 | tim10-1 conf 35 | tim10 confirm 48
O=C(COC(=O)/C=C/c1cccs1)NC1CC1	none
CCOc1ccc(/C=C2\SC(N3CCc4ccccc4C3)=NC2=O)cc1	tim10-1 inh 47, TIM10 inh 54 | tim10-1 conf 35 | tim10 confirm inactive
C/C(=N\NC(=S)NC(C)C)c1ccc2c(c1)OCCO2	tim10-1 inh 43, TIM10 inh 41 | tim10-1 conf inactive | tim10 confirm inactive
CCOC(=O)c1ccc(NC(=O)CNC(=O)c2ccccc2)cc1	none
CN(C)Cc1nc2c(c(=O)[nH]1)C1(CCCCC1)Cc1ccccc1-2	tim10-1 inh 49, TIM10 inh 44 | tim10-1 conf 38 | tim10 confirm 38
O=C(NC(=S)N(Cc1ccccc1)Cc1ccccc1)c1ccccc1F	tim10-1 inh 50, TIM10 inh 59 | tim10-1 conf 38 | tim10 confirm 44
Cc1cccc(N(CC(=O)NCc2ccc(F)cc2)C(=O)c2csnn2)c1C	none
O=c1[nH]c(N/N=C/c2ccccc2)nc2ccccc12	tim10-1 inh 44, TIM10 inh 41 | tim10-1 conf 38 | tim10 confirm inactive
NC(N)=N/N=C/c1ccccc1	none
CC1=CC(C)(C)N2C(=O)C3(SCC(=O)N3c3ccc(F)cc3)c3cc(C)cc1c32 (configuration not stated)	tim10-1 inh 46, TIM10 inh 41 | tim10-1 conf inactive | tim10 confirm 37
COc1ccc(CCN(C)C(=O)C2CCCN(C3CCN(Cc4ccccc4)CC3)C2)cc1OC (configuration not stated)	none
O=C(CCCCl)NC(=S)Nc1cc(C(F)(F)F)ccc1N1CCOCC1	tim10-1 inh 53, TIM10 inh 57 | tim10-1 conf 48 | tim10 confirm 50
Cc1ccsc1C(=O)N/N=C/C=C/c1ccccc1[N+](=O)[O-]	tim10-1 inh 48, TIM10 inh 62 | tim10-1 conf 48 | tim10 confirm inactive
CC1CCN(S(=O)(=O)c2cc(Br)cc(C(=O)NC3=NCCS3)c2)CC1	tim10-1 inh 46, TIM10 inh 41 | tim10-1 conf 32 | tim10 confirm 40
Cc1ccc(C)c(NC(=S)NCc2ccc3[nH]c4c(c3c2)CCCC4)c1	tim10-1 inh 45, TIM10 inh 43 | tim10-1 conf 35 | tim10 confirm 40
COc1c(S(=O)(=O)n2nc(C)cc2C)ccc(Cl)c1Cl	tim10-1 inh 49, TIM10 inh 44 | tim10-1 conf 44 | tim10 confirm 42
COCCOC(=O)C(C#N)c1nc2ccccc2nc1N1CCCC1 (configuration not stated)	none
COc1cccc(/C=N/NC(=O)CSc2ccccc2C)c1OC	none
CCSc1nnc(NC(=O)c2cccc(OCc3c(C)noc3C)c2)s1	none | tim10-1 conf inactive
CC1CCN(C(=S)c2cn(Cc3ccccc3F)c3ccccc23)CC1	tim10-1 inh 43, TIM10 inh 42 | tim10-1 conf 32 | tim10 confirm inactive
CC(=O)NC(Cc1cccc(F)c1)C(=O)NC1CCN(C(=O)Nc2ccc(C)cc2)CC1 (configuration not stated)	none
